Experimental data taken from ChEMBL document CHEMBL1201862, “PubChem BioAssay data set” (2004).
Where “and” joins values, the source holds several entries; their conditions need not be identical. Identical values can stand only once.

Assay: M. tuberculosis growth inhibition, dose response, purified and synthesized samples, set 9 (AID 602435); call rule not given here
Assay type: functional

SMILES | IC90
O=C(c1ccc(CNc2c(N3CCCC3)c(=O)c2=O)cc1)N1CCN(c2ccccc2)CC1 | > 83.3 µM (active)
CC1CCCN(C(=O)C2CCC(CNc3c(N4CCCCC4)c(=O)c3=O)CC2)C1 (configuration not stated) | > 50 µM (active)
O=C(c1ccc(CNc2c(N3CCCC3)c(=O)c2=O)cc1)N1CC=C(c2ccccc2)CC1 | > 44.6 µM (active) and > 50 µM (active)
CC(C)CCNC(=O)CSc1nc2c(c(=O)[nH]1)CCCCC2 | > 100 µM (active)
O=C(c1ccc(CNc2c(N3CCOCC3)c(=O)c2=O)cc1)N1CCN(c2ccccc2)CC1 | > 100 µM (active)
O=C(C1CCC(CNc2c(N3CCCCC3)c(=O)c2=O)CC1)N1CCCCC1 (configuration not stated) | > 50 µM (active)
Cc1cccc(N2CCN(C(=O)c3ccc(CNc4c(N5CCC(C)CC5)c(=O)c4=O)cc3)CC2)c1C | > 50 µM (active)
CC1CC(C)CN(C(=O)C2CCC(CNc3c(N4CCCCC4)c(=O)c3=O)CC2)C1 (configuration not stated) | > 75 µM (active) and > 50 µM (active)
O=C(NCCc1ccc(Cl)cc1)C1CCC(CNc2c(N3CCCCC3)c(=O)c2=O)CC1 (configuration not stated) | > 50 µM (active)
O=C(c1ccc(CNc2c(N3CCCC3)c(=O)c2=O)cc1)N1CCC(c2ccccc2)CC1 | > 100 µM (active)
O=C(c1ccc(CNc2c(N3CCCC3)c(=O)c2=O)cc1)N1CCc2ccccc2C1 | > 50 µM (active)
CC(C)OC(=O)CSc1ncnc2c1cnn2-c1ccccc1 | > 100 µM (active)
CC1CC(C)CN(C(=O)c2ccc(CNc3c(N4CCCC4)c(=O)c3=O)cc2)C1 (configuration not stated) | > 50 µM (active)
CC1CCN(C(=O)c2ccc(CNc3c(N4CCCC4)c(=O)c3=O)cc2)CC1 | > 50 µM (active)
CC1CCCN(C(=O)c2ccc(CNc3c(N4CCCCC4)c(=O)c3=O)cc2)C1 (configuration not stated) | > 50 µM (active)
COc1ccc(N2CCN(C(=O)c3ccc(CNc4c(N5CCOCC5)c(=O)c4=O)cc3)CC2)cc1 | > 73.2 µM (active) and > 39 µM (active)
CC(=O)c1ccc(NC(=O)c2ccc(CNc3c(N4CCOCC4)c(=O)c3=O)cc2)cc1 | > 50 µM (active)
